# Results reported in PubChem BioAssay.
# “And” between values parts separate entries of the source, which are not always exact repeats. Equal entries are not always repeated. The source made the active and inactive calls.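 How the source made its calls: active means mean z-score across replicates of 1.96 or higher in either the MELAS or the Rieske mutant cell line; inactive means the rest.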
# Test: MELAS cybrid and Rieske KO viability enhancers – cell-based, MELAS cybrids, Rieske KO mouse fibroblasts, CellTiter-Glo, primary screen (AID 1508586);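 further: test concentration not given here; z relative to plate mean and SD of compound and empty wells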
# Conditions: MELAS cybrid survival, low glucose, CellTiter-Glo 48 h; stronger effect = higher value
row,Structure (SMILES),z-score
1,Cc1ccsc1/C=C/C1=NCCCN1C,-0.598 (inactive)
2,CCOC(=O)C1=C(C)NC(C)=C(C(=O)OC)C1c1cccc(Cl)c1Cl (configuration not stated),-0.244 (inactive) and -0.163 (inactive) and -0.233 (inactive)
3,O=C(NCCN1CCOCC1)c1ccc(Cl)cc1,0.188 (inactive) and 0.694 (inactive)
4,CC1(C)O[C@@H]2C[C@H]3[C@@H]4C[C@H](F)C5=CC(=O)CC[C@]5(C)[C@H]4[C@@H](O)C[C@]3(C)[C@]2(C(=O)CO)O1,-0.21 (inactive)
5,Cc1cc(NC(=O)C2=C(O)c3ccccc3S(=O)(=O)N2C)no1,0.335 (inactive)
6,CN1CCOC(c2ccccc2)c2ccccc2C1 (configuration not stated),0.332 (inactive)
7,CO[C@]12C[C@@H](COC(=O)c3cncc(Br)c3)CN(C)[C@@H]1Cc1cn(C)c3cccc2c13,0.949 (inactive) and 0.883 (inactive)
8,NS(=O)(=O)Cc1noc2ccccc12,0.598 (inactive) and -0.977 (inactive) and -0.661 (inactive)
9,CC(C)(O)c1ccccc1CC[C@@H](SCC1(CC(=O)O)CC1)c1cccc(/C=C/c2ccc3ccc(Cl)cc3n2)c1,0.313 (inactive) and -0.452 (inactive)
10,O=C1CC2(CCCC2)CC(=O)N1CCCCN1CCN(c2ncccn2)CC1,0.0234 (inactive) and -0.506 (inactive) and -2.15 (inactive)
11,Nc1ccc(C(=O)O)c(O)c1,-0.177 (inactive) and -0.201 (inactive) and 0.567 (inactive)
12,O=C(O)c1ccccc1OP(=O)(O)O,0.629 (inactive)

# Same assay, conditions: Rieske KO mouse fibroblast survival, low glucose, CellTiter-Glo 72 h
row,Structure (SMILES),z-score
1,CC(C)(Oc1ccc(CCNC(=O)c2ccc(Cl)cc2)cc1)C(=O)O,-0.148 and 0.0926 and -0.592
2,CC[N+](C)(C)Cc1ccccc1Br,0.0274
3,CCCc1ncc(C[n+]2ccccc2C)c(N)n1,-0.2 and 0.188
4,CCCCNc1ccc(C(=O)OCCN(C)C)cc1,-0.0172 and -0.0428
5,COc1cc2c(cc1OC)-c1cc(=Nc3c(C)cc(C)cc3C)n(C)c(=O)n1CC2,1.81
6,CN(C)CCC(c1ccccc1)c1ccccn1 (configuration not stated),-0.594 and -0.285 and 0.31
7,COc1cc(-c2ccc(=O)[nH]n2)ccc1OC(F)F,-0.582 and -0.616
8,CC[C@]12CCCN3CCc4c(n(c5ccccc45)C(=O)C1)[C@@H]32,0.169
9,c1cnc(N2CCN(Cc3ccc4c(c3)OCO4)CC2)nc1,-0.536 and 0.482
10,C=C1c2cccc(O)c2C(O)=C2C(=O)[C@]3(O)C(O)=C(C(N)=O)C(=O)[C@@H](N(C)C)[C@@H]3[C@@H](O)[C@H]12,-2.31
11,CCCOc1ccccc1-c1nc2n[nH]nc2c(=O)[nH]1,-0.13 and -0.629
12,COc1ccc(CN(CCN(C)C)c2ccccn2)cc1,0.0359 and 0.287
13,Cc1c(N(C)C)c(=O)n(-c2ccccc2)n1C,-0.137 and 0.114
14,CCN(CC)CCOCCOC(=O)C1(c2ccccc2)CCCC1,0.186
15,O=C(CCNNC(=O)c1ccncc1)NCc1ccccc1,-0.171 and 0.697
16,CN1CCN(C2=Nc3ccccc3Oc3ccc(Cl)cc32)CC1,-0.224 and 0.0483
17,CSc1ccc2c(c1)C(N1CCN(C)CC1)Cc1ccccc1S2 (configuration not stated),0.279 and -1.2
18,OCc1cc(C(O)CNCCCCCCOCCCCc2ccccc2)ccc1O (configuration not stated),-0.33 and 0.063

row,Structure (SMILES),z-score
1,Nc1ccc(S(=O)(=O)NC(=O)c2ccccc2)cc1,-0.379
2,O=C(O)c1ccccc1Nc1cccc(C(F)(F)F)c1,-0.153 and 0.0506 and 0.216
3,NC(N)=NC(=O)Cc1c(Cl)cccc1Cl,0.336 and -1.29
4,COCCc1ccc(OCC(O)CNC(C)C)cc1 (configuration not stated),-0.175 and -0.344 and -0.724
5,CCCCC1C(=O)N(c2ccccc2)N(c2ccccc2)C1=O,0.0743 and -0.296 and -0.0136
6,Cc1ccsc1/C=C/C1=NCCCN1C,0.242
7,CCOC(=O)C1=C(C)NC(C)=C(C(=O)OC)C1c1cccc(Cl)c1Cl (configuration not stated),-0.0889 and -0.113 and 0.553
8,O=C(NCCN1CCOCC1)c1ccc(Cl)cc1,0.0884 and 0.188
9,CC1(C)O[C@@H]2C[C@H]3[C@@H]4C[C@H](F)C5=CC(=O)CC[C@]5(C)[C@H]4[C@@H](O)C[C@]3(C)[C@]2(C(=O)CO)O1,0.615
10,Cc1cc(NC(=O)C2=C(O)c3ccccc3S(=O)(=O)N2C)no1,0.203
11,CN1CCOC(c2ccccc2)c2ccccc2C1 (configuration not stated),0.617
12,CO[C@]12C[C@@H](COC(=O)c3cncc(Br)c3)CN(C)[C@@H]1Cc1cn(C)c3cccc2c13,0.302 and 0.698
13,NS(=O)(=O)Cc1noc2ccccc12,-0.432 and -0.0491 and -0.914
14,CC(C)(O)c1ccccc1CC[C@@H](SCC1(CC(=O)O)CC1)c1cccc(/C=C/c2ccc3ccc(Cl)cc3n2)c1,0.134 and -0.566
15,O=C1CC2(CCCC2)CC(=O)N1CCCCN1CCN(c2ncccn2)CC1,-3.18 and -0.781 and 0.669
16,Nc1ccc(C(=O)O)c(O)c1,-0.173 and -0.712 and -0.26
17,O=C(O)c1ccccc1OP(=O)(O)O,-0.238
